According to ChEMBL document CHEMBL1961873, “Compounds: GSK PKIS; Assays: Nanosyn kinase panel” (2012):

What follows are compounds tested against Tyrosine-protein kinase BTK (Homo sapiens) (UniProt Q06187). Details: at 0.1 µM.
Sequence of Tyrosine-protein kinase BTK (Homo sapiens) (Q06187 whole entry): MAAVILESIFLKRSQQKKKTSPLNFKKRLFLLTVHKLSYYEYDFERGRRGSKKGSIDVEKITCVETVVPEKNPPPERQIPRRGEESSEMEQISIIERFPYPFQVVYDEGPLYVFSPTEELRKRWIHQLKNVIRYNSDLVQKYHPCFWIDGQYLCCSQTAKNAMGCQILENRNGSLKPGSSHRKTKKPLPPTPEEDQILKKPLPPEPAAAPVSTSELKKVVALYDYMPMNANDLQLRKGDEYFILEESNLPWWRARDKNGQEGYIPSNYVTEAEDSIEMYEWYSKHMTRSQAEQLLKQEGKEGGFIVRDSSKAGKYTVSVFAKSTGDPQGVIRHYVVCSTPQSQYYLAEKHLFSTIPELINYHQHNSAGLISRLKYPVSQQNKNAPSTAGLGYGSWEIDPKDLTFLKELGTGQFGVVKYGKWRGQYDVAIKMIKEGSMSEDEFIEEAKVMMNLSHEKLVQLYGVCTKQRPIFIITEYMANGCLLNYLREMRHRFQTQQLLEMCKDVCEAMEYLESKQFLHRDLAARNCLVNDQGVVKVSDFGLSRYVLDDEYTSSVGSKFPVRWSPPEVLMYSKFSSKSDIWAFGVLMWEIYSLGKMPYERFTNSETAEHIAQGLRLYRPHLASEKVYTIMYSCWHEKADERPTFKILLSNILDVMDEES

Row | SMILES | inhibition
1 | Nc1ccc(C#Cc2cncnc2Nc2ccc(OCc3cccc(F)c3)c(Cl)c2)cc1 | -0.24%
2 | O=S(=O)(CCOCc1ccc(-c2ccc3ncnc(Nc4ccc(OCc5cccc(F)c5)c(Cl)c4)c3c2)o1)c1ccccc1 | -1.67%
3 | Nc1nccc(C#Cc2cncnc2Nc2ccc(OCc3cccc(F)c3)c(Cl)c2)n1 | 0.96%
4 | ON=C1CCc2cc(-c3nc(C4CCNCC4)[nH]c3-c3ccncc3)ccc21 | -1.11%
5 | Cc1cc(O)cc(C)c1/C=C/c1cncc(C(=O)N(C)C)c1 | 1.28%
6 | CCn1c(-c2nonc2N)nc2c(C#CC(C)(C)O)nc(OCCNC)cc21 | -1.33%
7 | Cc1cc(-c2ccccn2)cc(C)c1/C=C/c1cncc(-c2nn[nH]n2)c1 | 2.43%
8 | NS(=O)(=O)c1ccc(-c2cc3ccncc3cc2OCc2ccccc2)cc1 | 0.49%
9 | CS(=O)(=O)Nc1cccc(-c2ccc3c(NC(=O)C4CC4)n[nH]c3c2)c1 | 0.45%
10 | O=C(Nc1ccc(Oc2ccc3[nH]c(NC(=O)c4ccco4)nc3c2)cc1)Nc1cc(C(F)(F)F)ccc1F | -3.7%
11 | COc1ccc2ncnc(Nc3ccc(OCc4ccccc4)cc3)c2c1 | -0.01%
12 | COC(=O)c1cncc(/C=C/c2c(C)cc(O)cc2C)c1 | 1.9%
13 | Cc1ccc(C(=O)NC2CC2)cc1-c1ccc2[nH]ncc2c1 | 0.06%
14 | COc1cc2ncnc(Nc3ccc4c(cnn4Cc4ccccc4)c3)c2cc1OC | 4.09%
15 | Cc1ccc2c(c1)/C(=N/Nc1ccc(S(N)(=O)=O)cc1)C(=O)N2 | 0.42%
16 | CN(C)CCCn1c(-c2nonc2N)nc2cnccc21 | 0.72%
17 | CCCN1CCCC(c2ccc(Nc3nc(Nc4cc(F)ccc4C(N)=O)c4cc[nH]c4n3)c(OC)c2)C1 (stereo unspecified) | 0.49%

Row | SMILES | inhibition
18 | Cc1ccc(NC(=O)CC2CC2)cc1-c1ccc(C(=O)NCC2CC2)cc1 | 1.4%
19 | Cc1ccc(Nc2ccnc(Nc3cccc(C(N)=O)c3)n2)cc1O | 3.4%
20 | CN(c1ccc(NC(=O)Nc2ccc(OC(F)(F)F)cc2)cc1)c1ccnc(Nc2cccc(S(N)(=O)=O)c2)n1 | 0.33%
21 | CS(=O)(=O)CCNCc1nc(-c2ccc3ncnc(Nc4ccc(OCc5cccc(C(F)(F)F)c5)cc4)c3c2)cs1 | 0.43%
22 | Cc1nc(-c2ccccc2)n2nc(NCCCN3CCOCC3)ncc12 | 0.19%
23 | CN(C)C(=O)O[C@H]1CN[C@H](C#Cc2cc3ncnc(Nc4ccc(OCc5cccc(F)c5)c(Cl)c4)c3s2)C1 | -1.08%
24 | NC(=O)c1sc(-n2cnc3ccccc32)cc1OCc1ccccc1Br | -0.65%
25 | COc1cc(/C=N/Nc2ncnc3c2cnn3C(C)C)ccc1O | -0.92%
26 | Cc1ccc2c(-c3ccnc(Nc4cccc(C(F)(F)F)c4)n3)c(-c3ccccc3)nn2n1 | 0.51%
27 | CC(C)c1ccc2c(c1)NC(=O)/C2=N/Nc1ccc(S(N)(=O)=O)cc1 | -0.25%
28 | NS(=O)(=O)c1ccc(NC=C2C(=O)Nc3ccc4ncsc4c32)cc1 | 0.4%
29 | CN(C)c1cc2c(Nc3ccc4c(cnn4Cc4ccccc4)c3)ncnc2cn1 | 1.09%
30 | Oc1cccc(-c2nc(-c3ccccc3)[nH]c2-c2ccncc2)c1 | 2.03%
31 | CCn1c(-c2nonc2N)nc2ccc(F)cc21 | 0.19%
32 | CN1CCN(C(=O)c2ccc(NC(=O)Nc3ccc(N(C)c4ccnc(Nc5ccc(CS(C)(=O)=O)cc5)n4)cc3)cc2)CC1 | 1.59%
33 | Nc1nccc(-c2c(-c3ccc(F)cc3)nn3cc(C(F)(F)F)ccc23)n1 | 0.89%

These compounds were tested against Tyrosine-protein kinase BTK (Homo sapiens) (UniProt Q06187). Details: at 1 µM.

Row | SMILES | inhibition
34 | Nc1ccc(C#Cc2cncnc2Nc2ccc(OCc3cccc(F)c3)c(Cl)c2)cc1 | 1.11%
35 | O=S(=O)(CCOCc1ccc(-c2ccc3ncnc(Nc4ccc(OCc5cccc(F)c5)c(Cl)c4)c3c2)o1)c1ccccc1 | -1.3%
36 | Nc1nccc(C#Cc2cncnc2Nc2ccc(OCc3cccc(F)c3)c(Cl)c2)n1 | 7.04%
37 | ON=C1CCc2cc(-c3nc(C4CCNCC4)[nH]c3-c3ccncc3)ccc21 | 3.08%
38 | Cc1cc(O)cc(C)c1/C=C/c1cncc(C(=O)N(C)C)c1 | 1.08%
39 | CCn1c(-c2nonc2N)nc2c(C#CC(C)(C)O)nc(OCCNC)cc21 | -0.61%
40 | Cc1cc(-c2ccccn2)cc(C)c1/C=C/c1cncc(-c2nn[nH]n2)c1 | 0.75%
41 | NS(=O)(=O)c1ccc(-c2cc3ccncc3cc2OCc2ccccc2)cc1 | -0.08%
42 | CS(=O)(=O)Nc1cccc(-c2ccc3c(NC(=O)C4CC4)n[nH]c3c2)c1 | 1.66%
43 | O=C(Nc1ccc(Oc2ccc3[nH]c(NC(=O)c4ccco4)nc3c2)cc1)Nc1cc(C(F)(F)F)ccc1F | -3.03%
44 | COc1ccc2ncnc(Nc3ccc(OCc4ccccc4)cc3)c2c1 | 1.33%
45 | COC(=O)c1cncc(/C=C/c2c(C)cc(O)cc2C)c1 | 2.92%
46 | Cc1ccc(C(=O)NC2CC2)cc1-c1ccc2[nH]ncc2c1 | -1.33%
47 | COc1cc2ncnc(Nc3ccc4c(cnn4Cc4ccccc4)c3)c2cc1OC | 29.1%
48 | Cc1ccc2c(c1)/C(=N/Nc1ccc(S(N)(=O)=O)cc1)C(=O)N2 | 3.78%
49 | CN(C)CCCn1c(-c2nonc2N)nc2cnccc21 | 0.12%
50 | CCCN1CCCC(c2ccc(Nc3nc(Nc4cc(F)ccc4C(N)=O)c4cc[nH]c4n3)c(OC)c2)C1 (stereo unspecified) | -1.31%

Row | SMILES | inhibition
51 | Cc1ccc(NC(=O)CC2CC2)cc1-c1ccc(C(=O)NCC2CC2)cc1 | 2.39%
52 | Cc1ccc(Nc2ccnc(Nc3cccc(C(N)=O)c3)n2)cc1O | 29.1%
53 | CN(c1ccc(NC(=O)Nc2ccc(OC(F)(F)F)cc2)cc1)c1ccnc(Nc2cccc(S(N)(=O)=O)c2)n1 | 5.19%
54 | CS(=O)(=O)CCNCc1nc(-c2ccc3ncnc(Nc4ccc(OCc5cccc(C(F)(F)F)c5)cc4)c3c2)cs1 | 1.66%
55 | Cc1nc(-c2ccccc2)n2nc(NCCCN3CCOCC3)ncc12 | 0.66%
56 | CN(C)C(=O)O[C@H]1CN[C@H](C#Cc2cc3ncnc(Nc4ccc(OCc5cccc(F)c5)c(Cl)c4)c3s2)C1 | 0.74%
57 | NC(=O)c1sc(-n2cnc3ccccc32)cc1OCc1ccccc1Br | -0.19%
58 | COc1cc(/C=N/Nc2ncnc3c2cnn3C(C)C)ccc1O | 0.84%
59 | Cc1ccc2c(-c3ccnc(Nc4cccc(C(F)(F)F)c4)n3)c(-c3ccccc3)nn2n1 | 5.18%
60 | CC(C)c1ccc2c(c1)NC(=O)/C2=N/Nc1ccc(S(N)(=O)=O)cc1 | 0.07%
61 | NS(=O)(=O)c1ccc(NC=C2C(=O)Nc3ccc4ncsc4c32)cc1 | 3.74%
62 | CN(C)c1cc2c(Nc3ccc4c(cnn4Cc4ccccc4)c3)ncnc2cn1 | 9.11%
63 | Oc1cccc(-c2nc(-c3ccccc3)[nH]c2-c2ccncc2)c1 | 2.36%
64 | CCn1c(-c2nonc2N)nc2ccc(F)cc21 | -0.49%
65 | CN1CCN(C(=O)c2ccc(NC(=O)Nc3ccc(N(C)c4ccnc(Nc5ccc(CS(C)(=O)=O)cc5)n4)cc3)cc2)CC1 | 16%
66 | Nc1nccc(-c2c(-c3ccc(F)cc3)nn3cc(C(F)(F)F)ccc23)n1 | 0.4%
